Hit rate of the full screen: of about 1,000 compounds, about 700 (70%) were called active. So high a share suggests a set chosen from earlier hits. A selection follows. Unmarked numbers belong to inactive results. Rule as the data show it: active = inhibition above about 50%; inactive = the rest.

The nature of this assay: CASP1-PYCARD signaling inhibition in yeast, confirmatory test, counterassay for NLRP3 inhibitor program, one-dose (AID 488784). The settings on record: yeast expressing Caspase-1-ASC, luminescence counter screen; at 10 µM; hits give high values. Background: Counterscreens check selectivity or assay interference.
Consider `CCCCCCCCCCCCn1ccc(=N)cc1`, for which the inhibition is 59% (active).

Turning to `Cc1ccc(-c2nc3ccccc3c(=O)n2-c2ccc(Br)cn2)cc1`, the inhibition was 44%.

Take `O=C1/C(=C\c2ccc3c(c2)OCO3)N2CCC1CC2`: the inhibition was 60.4% (active).

As for `Cc1cc2ccccn2c1C(C[N+](=O)[O-])c1c(F)cccc1Cl` (centres undefined), the inhibition was 12.2%.

One may read the inhibition as the drop in the measured response relative to a control, in per cent.

The record behind these values is PubChem BioAssay AID488784 (Sanford-Burnham Center for Chemical Genomics, 2010).
